# Results taken from ChEMBL document CHEMBL3988442, “University of Dundee, Small-Polar-MMV Screening Library” (2021).
# In all, about 67,000 compounds went through this assay and about 300 (0.45%) showed an effect of 50% or more. The sample as a whole holds a higher share of strong results than the screen did.
# Molecular target: Polyketide synthase Pks13 (Mycobacterium tuberculosis (strain ATCC 25618 / H37Rv)) (UniProt I6X8D2)
# Assay: Mycobacterium tuberculosis Polyketide synthase 13 Thioesterase (PKS13)
# Type: functional
# Design: scale not given: in the data most compounds retested in dose-response had high values
# Settings: 30 µM
# Polyketide synthase Pks13 (Mycobacterium tuberculosis (strain ATCC 25618 / H37Rv)), sequence (I6X8D2 whole entry): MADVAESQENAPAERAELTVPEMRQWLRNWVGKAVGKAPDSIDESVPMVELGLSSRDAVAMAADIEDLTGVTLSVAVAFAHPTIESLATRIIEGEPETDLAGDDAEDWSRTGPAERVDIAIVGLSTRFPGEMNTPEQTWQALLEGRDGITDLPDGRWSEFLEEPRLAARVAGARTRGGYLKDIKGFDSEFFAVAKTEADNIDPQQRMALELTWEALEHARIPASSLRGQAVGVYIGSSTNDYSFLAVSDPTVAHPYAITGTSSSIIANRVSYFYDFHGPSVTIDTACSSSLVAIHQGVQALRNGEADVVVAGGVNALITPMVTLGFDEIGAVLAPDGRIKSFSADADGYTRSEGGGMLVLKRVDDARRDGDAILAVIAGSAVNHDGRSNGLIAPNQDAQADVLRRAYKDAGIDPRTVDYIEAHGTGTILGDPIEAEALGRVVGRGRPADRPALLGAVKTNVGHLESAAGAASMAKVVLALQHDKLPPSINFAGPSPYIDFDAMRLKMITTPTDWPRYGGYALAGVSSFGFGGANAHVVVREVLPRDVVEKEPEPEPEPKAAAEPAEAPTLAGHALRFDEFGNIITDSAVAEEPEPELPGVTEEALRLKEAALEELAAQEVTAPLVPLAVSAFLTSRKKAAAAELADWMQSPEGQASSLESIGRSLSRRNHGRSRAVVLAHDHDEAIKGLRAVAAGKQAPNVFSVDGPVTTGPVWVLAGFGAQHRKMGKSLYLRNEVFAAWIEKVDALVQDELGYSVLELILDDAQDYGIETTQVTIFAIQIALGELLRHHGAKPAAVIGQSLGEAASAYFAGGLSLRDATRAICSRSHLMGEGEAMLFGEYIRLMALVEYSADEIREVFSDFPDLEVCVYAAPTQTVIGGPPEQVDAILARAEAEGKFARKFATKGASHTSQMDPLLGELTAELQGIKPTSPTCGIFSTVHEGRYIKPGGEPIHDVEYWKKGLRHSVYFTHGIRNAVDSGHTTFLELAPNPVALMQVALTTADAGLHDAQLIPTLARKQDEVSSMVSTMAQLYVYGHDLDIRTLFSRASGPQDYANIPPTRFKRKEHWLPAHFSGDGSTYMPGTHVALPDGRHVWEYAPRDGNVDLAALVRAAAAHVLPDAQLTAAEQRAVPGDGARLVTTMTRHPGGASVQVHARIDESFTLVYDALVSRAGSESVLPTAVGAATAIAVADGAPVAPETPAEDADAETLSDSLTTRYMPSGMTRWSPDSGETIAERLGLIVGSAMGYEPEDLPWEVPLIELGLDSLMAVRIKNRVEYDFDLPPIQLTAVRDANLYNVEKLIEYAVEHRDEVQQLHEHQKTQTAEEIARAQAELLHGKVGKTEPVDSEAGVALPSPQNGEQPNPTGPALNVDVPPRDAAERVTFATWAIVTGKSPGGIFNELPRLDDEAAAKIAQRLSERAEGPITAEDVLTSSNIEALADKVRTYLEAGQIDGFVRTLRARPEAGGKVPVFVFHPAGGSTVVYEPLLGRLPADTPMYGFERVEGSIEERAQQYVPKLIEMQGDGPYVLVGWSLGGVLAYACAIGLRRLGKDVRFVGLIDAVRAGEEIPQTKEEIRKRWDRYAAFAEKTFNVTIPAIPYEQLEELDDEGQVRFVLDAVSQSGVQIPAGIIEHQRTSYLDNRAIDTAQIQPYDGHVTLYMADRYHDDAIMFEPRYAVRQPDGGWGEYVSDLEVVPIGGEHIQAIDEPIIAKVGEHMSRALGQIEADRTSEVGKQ
row,Structure (SMILES),Percent Effect
1,O=C1[C@H]2CN(c3ncccn3)C[C@H]2CN1CCN1CCCC1,-2.18%
2,CC(C)CN1C[C@H]2C[C@H](C(=O)NC3CCC3)[C@@H](C1)O2,8.3%
3,c1cnc(N2C[C@H]3CCN(Cc4ccncc4)C[C@H]3C2)nc1,-10.9%
4,COc1cc(N2C[C@H]3CCC[C@@H](CN(C)C4CC4)[C@H]3C2)ncn1,-5.89%
5,Cc1noc(C)c1CN1C[C@@H]2CN(C(=O)c3cnccn3)C[C@@H]2C1,-42.1%
6,NC(=O)N1CC[C@@H]2O[C@H](COCC(=O)N3CCCC3)CC[C@@H]21,9.98%
7,O=C(c1ccco1)N1C[C@H]2CCCN(CC3CCOCC3)[C@H]2C1,0.0598%
8,O=C(NCCCO)c1cc(-c2cc[nH]n2)n2ccccc12,48.6%
9,CC(=O)c1cccc(NS(=O)(=O)c2cc(C)c(C(=O)O)s2)c1,11.7%
10,CCc1cccc2cc(CNCCCN3CCOCC3)c(=O)[nH]c12,16.5%
11,CC(C)(C)Nc1nc(-c2cccnc2)c(-c2ccnc(NCCO)n2)s1,121%
12,Cc1csc([C@H]2C[C@@H]3CCN(C(=O)c4cnccn4)C[C@H]3O2)n1,-30.8%
13,O=C(COCc1ccccc1Cl)N1CCN(c2ccc(Br)cn2)CC1,63.1%
14,NC(=O)CSc1nccc(-c2ccc3c(c2)OCO3)n1,59.5%
15,CC(=O)NCCNC(=O)c1cnc(-c2ccc(C)cc2C)s1,10.8%
16,Cc1cc(C)c2cc(CNCc3ccco3)c3nn(C)c(=O)n3c2c1,-29.8%
17,Cc1nc([C@@H]2C[C@@H]3CCN(Cc4cnn(C)c4)C[C@H]3O2)sc1C,-30.4%
18,Cc1ccc(N2CC[C@H]3OCC[C@@]3(C(=O)NCC3CC3)C2)nn1,-16.8%
19,COc1ccc2nc(C3CC3)cc(C(=O)NCc3noc(C)n3)c2c1,83.5%
20,CN(C)C[C@]12COC[C@H]1CN(Cc1ccc3ccccc3n1)C2,-18.2%
21,CNC(=O)[C@H]1C[C@H]2OCC[C@H]2N(Cc2cccc3ccccc23)C1,-14%
22,Cc1cc(CN2CC[C@H]3C[C@H](C)O[C@@H]3C2)no1,-27.6%

row,Structure (SMILES),Percent Effect
1,Cn1ccc(C(=O)N2C[C@@H]3CCN(c4cnccn4)C[C@@H]3C2)n1,-2.86%
2,CCN(CC)C(=O)CCNc1cncc(-n2nc(C)cc2C)n1,10.2%
3,CC(C)N(CCC#N)C(=O)c1cnc(-c2ccc3c(c2)OCO3)s1,46.5%
4,COCCN1C[C@@H]2CN(c3ncccn3)C[C@@H]2C1=O,54.8%
5,COC[C@H]1CNC(=O)[C@@H]2CCN(Cc3ccc(F)cc3)CC[C@H]12,-30.6%
6,Cc1nnc(N2C[C@@H](OCC3CCCC3)[C@H]3OCCC[C@H]32)s1,-34.8%
7,CN1C[C@@H]2CN(C(=O)NCc3ccccc3)CCC[C@]2(C(=O)O)C1,-22.8%
8,COCc1ccc(CNc2cncc(-n3cccn3)n2)cc1,52.2%
9,CO[C@@H]1CCN(S(=O)(=O)N(C)C)[C@@H]2CN(Cc3ccncc3)C[C@@H]21,-11%
10,O=C(O)c1csc(S(=O)(=O)Nc2cccc(OCC(F)(F)F)c2)c1,50%
11,COc1ccc(C2(C(=O)N3CC[C@@]4(O)CCNC[C@H]4C3)CCCC2)cc1,-3.94%
12,CCc1ccc(CN2C[C@H](OC)[C@H]3COC[C@H]32)o1,-5.96%
13,NC(=O)c1cc(-c2cccc(C(=O)O)c2)cs1,-10.7%
14,Cc1c(C(=O)N2CCOCC2)nnn1-c1ccc2ncccc2c1,67.3%
15,Cc1cc(C2CCCCN2C(=O)c2cccn2C)nc2nccn12 (stereo not given),8.03%
16,CN1CCc2c(sc3c2C(=O)NC(/C=C/c2ccccc2)N3)C1 (stereo not given),33.3%
17,O[C@@]1(c2ccccn2)CC[C@H]2CN(Cc3cccc(Cl)c3Cl)C[C@H]21,-48.7%
18,O=C(c1ccco1)N1C[C@@H]2CCN(c3cccnc3)C[C@@H]2C1,18.9%
19,O=C(NCc1cccc(F)c1)N1CCc2ncnc(NC3CC3)c2CC1,-9.48%
20,Cc1noc(C)c1CN1C(=O)[C@H]2CC[C@@H]1CN(Cc1cccnc1N)C2,-20%
21,CN(C)C(=O)c1cn[nH]c1C1(C)CCCN(Cc2ccccn2)C1 (stereo not given),-25%
22,CN(C)C(=O)C1CCN(c2cncc(-n3cccn3)n2)CC1,9.49%

row,Structure (SMILES),Percent Effect
1,CN1CCC(c2cc(C(F)(F)F)n3ccnc3n2)CC1,-20.7%
2,Cc1cc2c(N)nc(=O)n(CC(=O)Nc3ccccc3)c2s1,61%
3,Cc1c(C2=NS(=O)(=O)N(C)C(C(=O)Nc3ccc(Br)cc3)=C2)cnn1C,47%
4,CC(=O)N1N=C(c2ccco2)OC1C(=O)N(CC(C)C)CC(C)C (stereo not given),-6.84%
5,CCc1nc(Cn2c(=O)c3c(C(F)(F)F)cc(C)nc3n2C)no1,9.67%
6,COc1cccc(C(=O)N2CCc3c(nc(N)[nH]c3=O)C2)c1C,79.5%
7,O=C(CCc1cc(Cl)no1)N1CCC(c2cc3ncccc3cn2)CC1,129%
8,CCN1CCN(C(=O)c2cnc3c(cnn3C3CCCC3)c2)CC1,2.83%
9,CN(C)C[C@@H]1[C@H]2CN(C(=O)c3cc(=O)[nH]c4ccc(F)cc34)C[C@@H]12,55.8%
10,O=C(c1cnccn1)N1CC[C@H]2C[C@@H](c3ccncn3)O[C@@H]2C1,-4.56%
11,CC(C)CN1C[C@H]2CCN(C(=O)NC3CCCC3)CC[C@H]2S1(=O)=O,6.92%
12,O=S(=O)(C1CC1)N1CCO[C@@H]2CN(Cc3ccco3)C[C@@H]2C1,-22.6%
13,CS(=O)(=O)c1ccc(-c2cc(C3CC3)c(C#N)c(N)n2)cc1,62.7%
14,COCC(=O)NC[C@H]1CC[C@H](c2nnc(-c3cccnc3)o2)CC1,5.07%
15,O=C(NC1CC1)[C@H]1C[C@H]2OCC[C@H]2N(Cc2cccnc2)C1,1.16%
16,CC(C)c1noc(CC[C@@H]2CCCN3CCCC[C@H]23)n1,-17.9%
17,CCC(=O)N1CCN(C(=O)c2cn3ccsc3n2)[C@H]2CS(=O)(=O)C[C@H]21,-15.8%
18,CC(C)Nc1nc2c(cc1C(=O)N(C)C)CCNCC2,0.822%
19,C=Cn1ncc(CN2C[C@@H]3CCCN3C[C@@H]2CCSC)c1C,-1.08%
20,O=C(C1CC1)N1C[C@H]2CNC[C@@]2(C(=O)NCCCc2ccccc2)C1,-27.1%
21,Cc1ccc(OCc2occc2C(=O)N2C[C@@H]3[C@@H](CN(C)C)[C@@H]3C2)cc1,-36.4%
22,O=C([C@@H]1COC[C@H]2CN(C3CCOCC3)C[C@H]21)N1CCCO1,35.9%

row,Structure (SMILES),Percent Effect
1,COCCN1C[C@@H]2CN(c3ncc(F)cn3)C[C@@H]2C1=O,-5%
2,COC(=O)NCC(=O)NCC(C)(C)c1cccc(Br)c1,-17.5%
3,O=C(NC1CC1)[C@@H]1CCO[C@@H]2CCN(C3CCOCC3)C[C@@H]21,-12.6%
4,CC(C)Cc1nc(CN2CCc3onc(-c4cccc(F)c4)c3C2)no1,3.75%
5,COC[C@@H]1CC[C@H]2[C@H](CCN2S(=O)(=O)Cc2ccccc2)O1,-27.3%
6,CC(C)Nc1nc2c(cc1C(=O)NCC1CC1)CCN(S(C)(=O)=O)CC2,85.6%
7,COCCS(=O)(=O)NCC(C)c1cccc(C)c1 (stereo not given),-20.8%
8,COCCN1CCc2cc(C(=O)NC(C)C)c(NCC3CC3)nc2CC1,45.7%
9,CCc1nnc(CN2CCOC(Cn3cc(C)cn3)C2)o1 (stereo not given),52.7%
10,O=C(c1ccc(COc2ccc(Cl)cc2)o1)N1N=CCC1(O)C(F)(F)F (stereo not given),73.2%
11,COc1ccc(NC(=O)Cn2c(=O)nc(N)c3cc(C)sc32)cc1,-1.59%
12,CCn1ncc2c1C(COCC1CC1)CN(C(=O)c1cccs1)C2 (stereo not given),-31.9%
13,CC(NC(=O)COCC(F)(F)F)c1nnc2n1CCCCC2 (stereo not given),-15.5%
14,CO[C@@H]1CCC[C@@H](N(C)C(=O)c2cn3cc(C)ccc3n2)[C@H]1O,-3.51%
15,COCC(=O)N1CCc2ccccc2C12CCNCC2,-33%
16,CN(C)c1ccc(CNc2cncc(-n3cccn3)n2)cc1,27.6%
17,CCC1(C)Cc2ccccc2-c2nc(NCCO)nc(O)c21 (stereo not given),55.8%
18,O=C1CO[C@H]2CN(C3CCOCC3)C[C@H]2N1Cc1ccc(F)cc1,18.6%
19,CCN(C(=O)c1cnc(-c2ccc3c(c2)OCO3)s1)C1CC1,28.9%
20,COCCN1C(=O)C[C@H]2[C@H]1CCN2Cc1cccc(C#N)c1,-24.2%
21,Cc1ccc(N2CCC(C(O)Cc3ccccc3)CC2)nn1 (stereo not given),-23.2%
22,O=C(c1ccco1)N1CCC(n2nc(-c3ccco3)ccc2=O)CC1,10.8%

row,Structure (SMILES),Percent Effect
1,CC(=O)N1C[C@@H](c2ccsc2)[C@@H]2CN(Cc3ccccc3Cl)CC[C@@H]21,9.76%
2,O=C(Nc1cccnc1)[C@@H]1COC[C@H]2CN(C3CCCC3)C[C@H]21,-9.56%
3,Cc1cc(CN(C)C(=O)c2ccc(N(C)C)nc2)no1,-10.8%
4,Cc1ccc(CN2CC[C@H]3O[C@@H](C(=O)N4CCCO4)CC[C@H]32)s1,-20.3%
5,Cc1ccc(C)c(OC2CCN(C(=O)CNc3ccccc3Cl)CC2)c1,73.1%
6,Cc1nnc2n1CCN(C(=O)c1cc3cc(F)ccc3[nH]1)C2,-0.338%
7,CSc1ccc2cc(CN(C)CCc3cn[nH]c3)c(=O)[nH]c2c1,-13.1%
8,CCCN1CCN(Cc2cccc(OC(C)C)c2)[C@H]2CS(=O)(=O)C[C@H]21,-8.54%
9,Cc1nc(C)n(C2CCCN(C(=O)c3ccccc3C)C2)n1 (stereo not given),-12.6%
10,CC(C)(O)CCc1cccc(C(=O)N[C@@H](CO)C(N)=O)c1,10.3%
11,Fc1ccccc1Cc1noc(CN2CC[C@@H]3CCCC[C@H]3C2)n1,-29.1%
12,CN(C)c1nccc(-c2cnc(N(C)C)[nH]c2=O)n1,16.6%
13,COCCN(C)C[C@@H]1CCC[C@@H]2CN(c3ncccn3)C[C@@H]21,-50.6%
14,O=C(c1cc(F)cc(F)c1)N1C[C@H]2CNC[C@H]2C1,-29.4%
15,Cc1cc(C)n(-c2cncc(NCCNC(=O)C(C)(C)C)n2)n1,27%
16,CCC1(CC)Cc2ccccc2-c2nc(NCCCO)[nH]c(=O)c21,88.8%
17,Cc1cc(CN2CC[C@@H]3[C@@H](CCC(=O)N3CCc3c[nH]cn3)C2)oc1C,-32.9%
18,O=C(c1cscn1)N1C[C@@H](Oc2cccnc2)[C@H]2OCCC[C@H]21,29.5%
19,O=C(Nc1nc2c(s1)CN(S(=O)(=O)C1CC1)CC2)c1cccc(Cl)c1,75.5%
20,c1csc(-c2noc(CCCN3CCCC3Cn3cncn3)n2)c1 (stereo not given),111%
21,O=C(c1ccc(F)cc1)N1C[C@@H]2CN(c3ncccn3)C[C@@H]2C1,-16.8%
22,Cn1nccc1CCC(=O)N1CCOC(c2cnccn2)C1 (stereo not given),4.28%
